Among all 310,000 compounds or so, about 2,200 (0.71%) showed an effect of 50% or more. The effect is printed as a negative number. The entries come from a sample that favours strong results as a whole.
target: human ether-à-go-go-related gene (hERG) potassium channel (human, UniProt Q12809); assay: primary screen, population patch clamp on CHO cells stably expressing hERG; higher = less effect of the substance
Sequence (Q12809 whole entry, looked up): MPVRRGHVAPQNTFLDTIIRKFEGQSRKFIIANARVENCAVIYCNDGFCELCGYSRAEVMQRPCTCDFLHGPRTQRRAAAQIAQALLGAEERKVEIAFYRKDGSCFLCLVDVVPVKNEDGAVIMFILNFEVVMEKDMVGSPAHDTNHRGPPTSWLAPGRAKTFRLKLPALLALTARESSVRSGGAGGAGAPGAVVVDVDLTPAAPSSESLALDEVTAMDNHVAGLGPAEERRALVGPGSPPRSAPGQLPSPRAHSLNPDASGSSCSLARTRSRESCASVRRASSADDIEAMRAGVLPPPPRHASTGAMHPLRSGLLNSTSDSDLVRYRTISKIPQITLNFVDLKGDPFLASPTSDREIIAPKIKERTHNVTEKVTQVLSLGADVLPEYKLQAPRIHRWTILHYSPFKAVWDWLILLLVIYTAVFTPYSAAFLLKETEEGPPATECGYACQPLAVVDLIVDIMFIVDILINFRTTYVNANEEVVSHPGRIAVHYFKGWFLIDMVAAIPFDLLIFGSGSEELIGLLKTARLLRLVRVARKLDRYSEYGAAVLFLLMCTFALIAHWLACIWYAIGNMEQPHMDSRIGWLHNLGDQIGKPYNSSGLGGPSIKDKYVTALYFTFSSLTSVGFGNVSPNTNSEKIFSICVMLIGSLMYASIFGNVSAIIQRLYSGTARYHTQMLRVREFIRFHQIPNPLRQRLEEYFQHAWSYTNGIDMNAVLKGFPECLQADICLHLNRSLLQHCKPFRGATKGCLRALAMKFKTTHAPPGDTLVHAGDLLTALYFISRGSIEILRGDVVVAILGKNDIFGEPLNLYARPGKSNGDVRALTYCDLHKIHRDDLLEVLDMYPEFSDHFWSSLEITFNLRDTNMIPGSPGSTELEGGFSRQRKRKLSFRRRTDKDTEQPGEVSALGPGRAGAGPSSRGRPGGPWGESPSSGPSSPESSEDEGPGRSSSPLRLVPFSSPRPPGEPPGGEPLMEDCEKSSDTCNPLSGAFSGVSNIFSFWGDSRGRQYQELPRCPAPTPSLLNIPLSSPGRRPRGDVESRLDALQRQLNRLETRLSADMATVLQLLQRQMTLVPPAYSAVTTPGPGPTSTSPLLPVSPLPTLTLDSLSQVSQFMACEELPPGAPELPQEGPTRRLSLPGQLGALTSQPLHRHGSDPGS

SMILES | hERG current change (%, negative = inhibition) at 1uM
COc1ccc(OCCOC(=O)c2[nH]c(C)c(C(C)=O)c2C)cc1 | 8.51%
Cc1cc(=O)n2nc(N3CCCC3C(=O)Nc3cccc(Cl)c3C)sc2n1 (stereo not drawn) | 12.5%
Cc1cccc(CN2CCC(C(=O)Nc3cccc(-c4cccc(F)c4)c3)CC2)n1 | -66.1%
CCCCCn1c(N2CCN(Cc3ccccc3)CC2)nc2c1c(=O)[nH]c(=O)n2C | -77%
CCCOc1ccccc1N/C(N)=N/c1nc(C)cc(C)n1 | -59.4%
Cc1ccc2nc(-c3ccccn3)oc2c1 | 12.6%
CC(C(=O)N1CCN(c2ccccc2)CC1)N1C(=O)C2CC=CCC2C1=O (stereo not drawn) | 10.3%
COc1ccc(NC2CCCN(C(=O)CSc3ccccc3)C2)cc1 (stereo not drawn) | 8.31%
O=C(c1cccnc1NCc1ccc(F)cc1)N1CCOCC1 | 5.16%
COc1cc2c(cc1OC)[C@H](Cc1ccc(O)cc1)NCC2 | 10.8%
CC(=O)c1ccc(NC(=O)CSc2n[nH]c(-c3cccnc3)n2)cc1 | 14.1%
CCOC(=O)C1CCCN(CCCc2ccccc2)C1 (stereo not drawn) | -2.62%
COc1ccc(CNCC(O)(c2ccccc2)c2ccc(F)cc2)cc1 (stereo not drawn) | -45.9%
Cc1ncc(S(=O)(=O)c2ccccc2)c(-c2ccccc2Cl)n1 | 2.7%
COc1cc(/C=N/NC(=S)NCC2CCCO2)cc(OC)c1OC (stereo not drawn) | 0.431%
COc1ccc(C2(C#N)CCC(=O)N2c2ccccc2)cc1 (stereo not drawn) | 8.4%
COc1ccc(-n2c(-c3cccc(C)c3[N+](=O)[O-])n[nH]c2=S)cc1 | 7.34%
COc1cc(C2SCCS2)cc(Br)c1Oc1ncccc1[N+](=O)[O-] | 10.3%
O=C(NCCCc1ccccc1)C1CCC(=O)N(Cc2ccc(Cl)cc2)C1 (stereo not drawn) | -6.98%
CC(=O)Nc1ccc2[nH]c3ccccc3c2c1 | 3.08%
OCCC1CN(Cc2ccc3nsnc3c2)CCN1CCc1ccccc1 (stereo not drawn) | -73.7%
Cc1ccc(C(=O)N/C(=C\c2ccccc2)C(=O)NCc2ccncc2)cc1 | -77.1%

SMILES | hERG current change (%, negative = inhibition) at 1uM
CCCc1c(C)[nH]c2nc3ccccc3n2c1=O | 11.4%
CCOc1ccc(CN(C)CC(=O)NCc2ccccc2Cl)cc1 | -73.6%
O=C(CN1C(=O)c2cccnc2Oc2ccc(Cl)cc21)Nc1ccc(F)cc1 | 14.1%
C/C(N)=C(/C#N)C(=O)COC(=O)CCSc1ccccc1Cl | 12.1%
Cc1nn(Cc2ccccc2)c(C)c1C(=O)N1CCN(CC(=O)Nc2ccccc2Cl)CC1 | -13.4%
COc1cccc(C2=NOC(C(=O)Nc3ccc4c(c3)OCO4)C2)c1 (stereo not drawn) | 12.7%
CCn1nc(C)c(CN2CCC(C(=O)Nc3cccc(-c4cccc(F)c4)c3)CC2)c1C | -6.47%
CCOc1ccc(NC(=O)c2c3c(nc4ccccc24)CCC3)cc1 | 10.9%
OC1(c2ccc(Cl)cc2)CCN(Cc2c[nH]c3ccccc23)CC1 | -27.6%
O=C(NCCc1ccccc1)C1CC(=O)N(c2ccc3c(c2)OCCO3)C1 (stereo not drawn) | 7.34%
CCOC(=O)C1(CCOc2ccccc2)CCN(Cc2cccc(F)c2)CC1 | -7.5%
Cc1ccc(NC(=O)CCN2CCOCC2)cc1C | 11.1%
CCOc1ccc(C(=O)CCC(=O)Nc2ccccc2C)cc1 | 12.5%
CCN1C(=O)[C@H]2[C@@H](c3ccc(Cl)cc3)N3C(=O)CN(Cc4ccccc4)C(=O)[C@@]3(C)[C@H]2C1=O | 10.9%
CCOC(=O)c1c(NCc2ccccc2)n[nH]c1C | 4.96%
COc1ccccc1CNS(=O)(=O)c1ccc(-n2cccn2)cc1 | 13.3%
CCN1/C(=C/c2ccc3ccccc3[n+]2CC)C=Cc2ccccc21.[Cl-] | -89.5%
CCC(=O)c1ccc(OCC(O)Cn2nc(C)cc2C)cc1 (stereo not drawn) | 7.89%
COc1ccc([N+](=O)[O-])cc1N(CC(=O)N1CCCC1)S(C)(=O)=O | 10.2%
CCN(CC)C(=O)C1CCN(S(=O)(=O)c2ccc(-n3cnnn3)cc2)CC1 | 3.52%
CN1/C(=C\C=C\C2=[N+](C)c3ccc4ccccc4c3C2(C)C)C(C)(C)c2ccccc21.[O-][Cl+3]([O-])([O-])[O-] | -43.6%
CCCN1CCC(=O)N([C@H](CSc2ccc(OC)cc2)Cc2ccccc2)CC1 | -36.3%

SMILES | hERG current change (%, negative = inhibition) at 1uM
O=C1CCN(C(=O)Cc2ccccc2[N+](=O)[O-])CC1 | 14.3%
O=C(C[n+]1ccc(C(=O)NCc2ccccc2)cc1)c1ccc(OC(F)F)cc1.[Br-] | -81.2%
CCOC(=O)C1(CCOc2ccccc2)CCN(Cc2cccc(O)c2)CC1 | -28.7%
C[C@H]1CN=C2N(CCNC(=O)CCC3CCCCC3)[C@H](Cc3ccc(O)cc3)CN21 | 14.3%
CCCCCn1c(=NC(=O)c2cccnc2)c(C#N)cc2c(=O)n3cccc(C)c3nc21 | -5.66%
CCc1ccc(NC(=O)C(=O)NCCN2CCN(S(C)(=O)=O)CC2)cc1 | 18.2%
CCOc1ccc(/C=N/NC(=O)c2cccc3ccccc23)c(OCC)c1 | 13.6%
COc1ccccc1/C=C/CN1CCC(Oc2cc(C(=O)NC3CC3)ccc2OC)CC1 | -78.3%
CNC(=O)NC(=O)CSc1nnc(C(F)(F)F)n1C | 8.32%
N#CCCN(CCN1CCCC1)S(=O)(=O)c1ccc(-c2ccc([N+](=O)[O-])cc2)cc1 | -76.5%
CCOC(=O)COc1c(-c2ccc(OC)cc2)oc2ccccc2c1=O | 9.81%
CCc1ccc(CN2CCC(n3nccc3NC(=O)c3ccccc3C)CC2)cc1 | -85.1%
CC[n+]1c(/C=C/N(C)c2ccccc2)oc2ccccc21.O=S(=O)([O-])CCO | 12%
Cc1ccc(C(=O)N/C(=C\c2cccs2)C(=O)N2CCN(C)CC2)cc1C | -77.2%
Oc1[nH]c2ccc(Br)cc2c1N=NC(=S)N1CCOCC1 | 17.6%
Cc1nc(N2CCN(C(=O)COc3ccccc3)CC2)c2c(C)c(C)sc2n1.Cl | -29.3%
[Cl-].[NH3+]CCCn1c(C(=O)c2ccc(Cl)cc2)c2ccc(C(F)(F)F)cc2[n+]1[O-] | -80.9%
Cc1cc(C(=O)N(C)CC2CCCN(CCc3ccc(F)cc3)C2)c(C)o1 (stereo not drawn) | -71.6%
CCOC(=O)c1c(NC(=O)C2C3C=CC(C3)C2C(=O)O)sc2c1CCC(CC)C2 (stereo not drawn) | 14%
CCOc1ccc(N2CC(C(=O)Nc3ccccc3N3CCOCC3)CC2=O)cc1 (stereo not drawn) | 4.41%
CC1CCCN(C(=O)CSc2cnc3ccccc3n2)C1 (stereo not drawn) | -9.88%
CCc1ccccc1NC(=O)c1ccc(Cn2cc([N+](=O)[O-])cn2)cc1 | -3.78%

SMILES | hERG current change (%, negative = inhibition) at 1uM
Fc1ccccc1N1CCN(CCCc2ccccc2)CC1 | -18.4%
COC(=O)C(C)NS(=O)(=O)c1ccc(NC(C)=O)cc1 (stereo not drawn) | 1.66%
Cc1[nH]n(-c2ccc([N+](=O)[O-])cc2)c(=O)c1C=NCCN1CCN(C(=O)c2cccc(F)c2)CC1 | -78%
COc1ccc(OC)c(-c2cc(C(=O)NCc3ccc(Cl)cc3)no2)c1 | 12.1%
CCc1cc(=O)oc2c(C)c(OCC(=O)NCCN3CCOCC3)ccc12 | 12.8%
COc1ccc(C)cc1Nc1nc(-c2c(C)[nH]c3ccccc23)cs1 | 4.55%
O=C(c1ccc2nsnc2c1)N1CCN(c2ccc([N+](=O)[O-])cc2)CC1 | -57.4%
Cl.OC(COc1ccc(Br)cc1)CN1CCC(Cc2ccccc2)CC1 (stereo not drawn) | -83.7%
Cc1ccc(C(=O)N2CCN(c3ccc([N+](=O)[O-])cc3)CC2)o1 | -79%
CC(C)C(=O)N1CCN(c2ccccc2NC(=O)c2ccc([N+](=O)[O-])o2)CC1 | -23.5%
COc1ccc(-c2[nH]n(-c3ccc([N+](=O)[O-])cc3)c(=O)c2C=NCCN2CCNCC2)cc1 | 2.86%
COCCCNC(=O)Cn1c(=O)n(CCCCCC(=O)Nc2ccccc2)c(=O)c2sccc21 | 14%
Cc1csc(NC(=O)CSc2nnc(C)n2Cc2ccco2)n1 | 7.95%
CCN1CCN(CCCNC(=O)CCC(=O)N2CC(C)Oc3ccc(C)cc32)CC1 (stereo not drawn) | 6.55%
COc1ccc(/C=N/NC(=O)c2ccccc2[N+](=O)[O-])cc1CN1CCc2cc(OC)c(OC)cc2C1C (stereo not drawn) | -10.4%
CN(Cc1cccc(-n2cccn2)c1)Cc1cn(C)nc1-c1ccccc1F | 16.7%
CC(C)N(CCNC(=O)c1ccc(CS(=O)(=O)c2c(Cl)cccc2Cl)o1)Cc1ccccc1 | -3.94%
Cc1ccc2nc(NC(=O)C3CCCN(S(=O)(=O)c4cccnc4)C3)sc2c1 (stereo not drawn) | 7.66%
CCOc1ccc(N2C(=O)c3cccnc3C2Nc2ccc(OC)cc2)cc1 (stereo not drawn) | 1.01%
CN(C)CCCN(C(=O)COc1ccccc1)c1nc2c(Cl)cccc2s1.Cl | -45.5%
CCC1C(=O)CC(c2ccccc2)NC1c1ccccc1 (stereo not drawn) | 5.67%

Source: article PMC4336329 (PLoS ONE, 2015)
